TcdB GH inh – TcdB glycohydrolase inhibitors, primary screen, biochemical, single point, plate reader; Toxin B (Clostridioides difficile), P18177; TcdB glycohydrolase enzymatic assay; inhibition, % at 9.99 µM; 350,000 tested, 0.24% active; AID 652162, 2013; in the data active = inhibition above about 10%
PrPC surface inh – inhibitors of human cell surface prion protein PrPC, primary screen, cell-based, TR-FRET. Major prion protein (Homo sapiens), P04156. TR-FRET read-out. inhibition, % at 13.8 µM. 370,000 tested, 0.43% active. AID 720596, 2013; in the data active = inhibition above about 24%
VHR inh abs – VHR1 phosphatase inhibitors, primary screen, biochemical, absorbance, uHTS. AID 1654, 2009. recombinant VHR phosphatase, pNPP absorbance. inhibition, % at 13.3 µM. Dual specificity protein phosphatase 3 (Homo sapiens), P51452. 290,000 tested, 0.52% active; in the data active = inhibition above about 50%
Large screens that a line does not name were inactive. Most compounds without a hit are left out; they make up all but 0.82% or so of the library.

CC(C)CC#Cc1ccc2c(c1)O[C@H](CN(C)Cc1cccnc1)[C@@H](C)CN([C@H](C)CO)S2(=O)=O	none (no result: PrPC surface inh, VHR inh abs)
COc1ccc2nc(NNC(=O)C3COc4ccccc4O3)sc2c1 (configuration not stated)	TcdB GH inh 39
O=C(Nc1ccccc1)/C(=C\c1ccncc1)NC(=O)c1ccccc1	none (no result: TcdB GH inh)
CN1C(=O)c2cc(NC(=O)c3cccc(F)c3)ccc2OC[C@@H]2O[C@@H](CC(=O)NCC3CCCCC3)CC[C@@H]21	TcdB GH inh 10 (no result: PrPC surface inh, VHR inh abs)
OC[C@H]1[C@H](c2ccc(C#Cc3ccccc3)cc2)[C@@H]2CN(CC3CCOCC3)CCCCN12	none (no result: PrPC surface inh, VHR inh abs)
COc1ccc2nc(NC(=O)C3COc4ccccc4O3)sc2c1 (configuration not stated)	none
Cc1ccc(S(=O)(=O)N(C)C[C@H]2Oc3ccc(NC(=O)Nc4ccc5c(c4)OCO5)cc3C(=O)N([C@H](C)CO)C[C@@H]2C)cc1	none (no result: PrPC surface inh, VHR inh abs)
Cc1ccc(CS(=O)(=O)CCC(=O)NCCCN2CCCC2)cc1	VHR inh abs 51 (no result: TcdB GH inh)
CO[C@H]1CN(C)C(=O)c2ccc(NC(=O)C3CCCCC3)cc2OC[C@H](C)NC[C@H]1C	none (no result: PrPC surface inh, VHR inh abs)
O=C(c1ccccc1)c1cccc(NC(=O)c2ccco2)c1	none (no result: TcdB GH inh)
CN(C)CC(=O)N1[C@@H]2Cn3c(ccc(C4=CCCC4)c3=O)[C@H]1[C@@H](C(=O)NCC1CC1)[C@@H]2CO	none (no result: PrPC surface inh, VHR inh abs)
CCC(C(=O)Nc1ccncc1)c1ccccc1 (configuration not stated)	none (no result: TcdB GH inh)
COc1ccc(CN(Cc2ccc(C(=O)O)cc2)C(=S)Nc2ccccc2C)cc1OC	none
CCCn1c(SCC(=O)NC2CCCCC2)nnc1-c1ccco1	VHR inh abs 58
Cc1ccc(NC2CCCN(C(=O)CCN3CCOCC3)C2)cc1C (configuration not stated)	VHR inh abs 53
Cc1ccc(CS(=O)(=O)CCC(=O)NCCN2CCCCC2C)cc1 (configuration not stated)	none (no result: TcdB GH inh)
C[C@H](CO)N1C[C@H](C)[C@H](CN(C)C(=O)Cc2ccccc2)Oc2ncc(C#Cc3ccccc3F)cc2C1=O	none (no result: PrPC surface inh, VHR inh abs)
C[C@@H]1CN([C@@H](C)CO)C(=O)c2ccccc2-c2ccccc2CO[C@H]1CN(C)C(=O)Nc1cccc(F)c1	none (no result: PrPC surface inh, VHR inh abs)
CN(C)C(=O)C[C@@H]1CC[C@@H]2[C@@H](COc3ccc(NC(=O)C4CCC4)cc3C(=O)N2C)O1	none (no result: PrPC surface inh, VHR inh abs)
O=C(C[C@H]1CC[C@H]2[C@@H](COC[C@@H](O)CN2C(=O)c2cccnc2)O1)NC1Cc2ccccc2C1	none (no result: PrPC surface inh, VHR inh abs)
NC(=S)n1[nH]c(-c2ccc([N+](=O)[O-])cc2)c(N=Nc2cccc([N+](=O)[O-])c2)c1=O	VHR inh abs 81
O=C(NCc1cccc(C(F)(F)F)c1)c1c[nH]c(=O)s1	none (no result: VHR inh abs)
O=c1oc(-c2ccc(Br)cc2)nc2ccccc12	TcdB GH inh 12
CN(C)[C@@H]1C(=O)C(C(=O)NCN2CCCC2)=C(O)[C@@]2(O)C(=O)C3=C(O)c4c(O)cccc4[C@@](C)(O)C3CC12 (some centres not stated)	VHR inh abs 66 (no result: TcdB GH inh, PrPC surface inh)
COCC(=O)N1CC2(C1)CN(C(=O)Nc1ccccc1F)[C@@H](CO)c1[nH]c3cc(OC)ccc3c12	none (no result: PrPC surface inh, VHR inh abs)
COc1ccc(S(=O)(=O)Nc2cccc3c2O[C@H](CN(C)Cc2ccccc2)[C@@H](C)CN([C@@H](C)CO)C3=O)cc1	none (no result: PrPC surface inh, VHR inh abs)
COc1ccc(C(CC(=O)Nc2ncccc2C)N2Cc3ccccc3C2=O)cc1OC (configuration not stated)	none
O=C(COc1ccccc1)Nc1ccc(S(=O)(=O)Nc2ncccn2)cc1	TcdB GH inh 17
COc1ccccc1-c1cn(CC[C@@H]2CC[C@H](NC(=O)NC(C)C)[C@@H](CO)O2)nn1	none (no result: PrPC surface inh, VHR inh abs)
C[C@H](CO)N1C[C@H](C)[C@@H](CN(C)C(=O)C2CC2)Oc2cc(C#C[C@@H](C)O)ccc2S1(=O)=O	none (no result: PrPC surface inh, VHR inh abs)
C[C@@H]1CN([C@@H](C)CO)C(=O)c2cc(C#CC3(O)CCCC3)cnc2O[C@@H]1CN(C)C(=O)Nc1ccc2c(c1)OCO2	none (no result: PrPC surface inh, VHR inh abs)
COc1ccc(NC(=O)/C(Cl)=C(/Cl)S(=O)(=O)Cc2ccccc2)cn1	PrPC surface inh 94 (no result: TcdB GH inh)
C#CC(C)(C)NC(=O)c1sccc1Oc1ccc(F)cc1[N+](=O)[O-]	none
O=C(C[C@@H]1CC[C@H](NC(=O)C2CCOCC2)[C@@H](CO)O1)NCc1ccccc1Cl	none (no result: PrPC surface inh, VHR inh abs)
O=C(CN1CCOCC1)N[C@@H]1CC[C@@H](CCn2cc(C3CCCC3)nn2)O[C@@H]1CO	none (no result: PrPC surface inh, VHR inh abs)
O=c1[nH]c(CSc2nnc(Cc3ccccc3)o2)nc2ccccc12	TcdB GH inh 19
O=C(O)CSc1cnc2ccccc2n1	none

Screening results as filed in PubChem BioAssay.
